Screening data (PubChem)
HT1080 IDH1KD tx = kills HT-1080 cells with IDH1 knockdown. 2% of 360,000 active. Potency, µM (titrated, usually from 46.1 µM), without a hit: at the top dose activity, negative = toxicity, usual class: cytotoxic. HT-1080 IDH1 knockdown viability, ATP luminescence, 48 h. AID 686971;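 further: potency means the concentration at half of the fitted maximal effect; 0% = DMSO wells and -100% = cell-free medium wells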
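CellTiter-Glo luminescence after 48 h compound exposure at 37 degrees C of IDH1-knockdown HT-1080 cells in 5% FBS RPMI. %Activity scaled between DMSO wells and cell-free media wells, with curves fitted and assigned curve classes.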
DT40 TDP1 CPT = DT40-hTDP1 cell growth loss with CPT. Potency, µM (titrated, usually from 46.2 µM), for inactives: at the highest dose activity change, negative = growth inhibition, most hits filed as inhibitors. chicken DT40 Tdp1-/-;hTDP1 cells + 20 nM CPT, ATP luminescence, 48 h. 12% of 420,000 active; further: potency means the concentration at half of the fitted maximal effect; nearly all actives have a fitted effect of over 55% in size
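Chicken DT40 Tdp1-/- cells complemented with human TDP1, 400 cells/well, exposed to compounds plus 20 nM camptothecin for at least 48 h at 37 C; viability read as ATP content by CellTiter-Glo luminescence.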
IL1B secr inh = inhibitors of inflammasome signaling (IL-1 beta secretion). THP-1 LPS/ATP IL-1B secretion, AlphaLISA, 16 h; active compounds read low. activity change, % at 57.5 µM. 4.7% of 360,000 active; in the data active means activity change below about -50%; inconclusive means mostly about -30% to -49%
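Secreted IL-1B measured by AlphaLISA bead assay after 16 h compound exposure of THP-1 cells; compounds (final up to 57.5 uM) added 1 h before LPS (250 ng/mL) and ATP (1.25 mM) stimulation; lower signal means less secretion.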
DT40 TDP1 no CPT = qHTS for Inhibitors of human tyrosyl-DNA phosphodiesterase 1 (TDP1): qHTS in cells in absence of CPT | 15% of 420,000 active | DT40 Tdp1-/- hTDP1 cells, no CPT, ATP luminescence, 48 h | Potency, µM (doses to about 46.2 µM), without a hit: at the highest dose activity change, negative = growth inhibition, hits mostly inhibitors; further: potency means the concentration at half of the fitted maximal effect; nearly all actives have a fitted effect of over 55% in size
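Readout: luminescence from CellTiter-Glo after 30 min in the dark at RT. Cells: DT40 Tdp1-/- with stable hTDP1, 400/well. Exposure: compounds alone, ≥48 hr, 37 °C.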
HT1080NT lethal = kills 2HG-producing HT-1080-NT fibrosarcoma cells | HT-1080-NT fibrosarcoma viability, CellTiter-Glo ATP luminescence, 48 h | Potency, µM (top dose mostly 46.1 µM), inactives show top-dose activity, negative = less viability, actives largely listed as cytotoxic | 1.6% of 360,000 active;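 further: NT is the 2HG producing partner of a matched IDH1 knockdown line; potency means the concentration at half of the fitted maximal effect; 0% = DMSO-treated cells and -100% = media-only wells without cells; nearly all actives have a fitted effect of over 55% in size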
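Read-out is CellTiter-Glo luminescence after 10 minutes at room temperature, following 48 hours' compound treatment of HT-1080-NT cells (750 cells/well, RPMI, 5% FBS, 37 degrees C).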
Active calls of the source: *; i = inactive; u = inconclusive; x = not tested or not shown; [ ] = dose if it differs, or a comment. Only some compounds are listed: those with a hit (about 19% of all), similar ones and a draw of the others. Unless noted, the call rests on the fitted dose curve; in most records, active means well fitted curve in the direction sought with a large enough effect; inconclusive means small, poorly fitted or top-dose-only effect, or another doubt; inactive means no such curve, though single readings can be large; an effect the other way counts as inactive or inconclusive. Unless noted, on the % scale 0 is the no-effect control and ±100 the full control effect.

SMILES	HT1080 IDH1KD tx	DT40 TDP1 CPT	IL1B secr inh	DT40 TDP1 no CPT	HT1080NT lethal
Cn1c(=O)[nH]c(=O)c2c1nc(N1CCN(CCO)CC1)n2Cc1ccccc1	21%	-24%	-8	3%	14%
Cc1cccc(NC(=O)c2oc(=O)c3ccccc3c2-c2ccccc2)c1C	u	10µM*	-11	12µM*	-15%
COc1ccc(S(=O)(=O)NCCSc2nnnn2-c2ccccc2)cc1OC	x	16µM*	x	23µM*	x
CCn1cc(C(=O)O)c(=O)c2cc(F)c(N3CCN(C(=S)NC(=O)c4cccc(C)c4)CC3)cc21	23%	-24%	25	-17%	21%
COc1cccc(Nc2ccc3cc(S(=O)(=O)N4CCC(C)CC4)ccc3n2)c1	x	u	x	15µM*	x
C/C(O)=C\c1nc2ccccc2oc1=O	u	10µM*	40	7.3µM*	-6%
O=c1oc(=O)c2ccccc2c2ccccc12	14%	9%	9	-1%	13%
CN(C)S(=O)(=O)c1ccc2c(c1)/C(=C/c1cc3c([nH]1)CCCC3)C(=O)N2	-11%	4.6µM*	-11	3.3µM*	13%
CS(=O)(=O)Nc1cccc(-c2cc(NC=O)c3ncc(-c4ccc(F)cc4)n3c2)c1	8.2µM*	23µM*	34	u	12µM*
COc1cc(C(CC(=O)Nc2ccc(Cl)cn2)N2Cc3ccccc3C2=O)cc(OC)c1OC (stereo unspecified)	0%	u	-19	u	-6%
COc1cccc(-c2ccc3c(c2)O[C@@H](CN(C)Cc2cncnc2)[C@@H](C)CN([C@H](C)CO)S3(=O)=O)c1	0%	23µM*	1	9.2µM*	1%
CCNC(=O)C1CCN(Cc2cc3ccccc3n2Cc2ccc(C)cc2)CC1	x	23µM*	x	21µM*	x
COc1ccc(-c2cc(=O)c3c(OC)c(OC)c(OC)c(OC)c3o2)cc1OC	-22%	21µM*	-26	21µM*	-8%
Cc1ncc2c(c1CNC(=O)c1ccc3c(c1)OCO3)CCN(C(=O)c1csc3c1CCCC3)C2	x	-4%[9.04 µM]	x	-13%	x
Cc1ccc(NCC(=O)N/N=C\c2ccc[nH]2)cc1	-12%	6%	16	-15%	-1%
COc1ccc(CN(C)C(=O)c2ccc(NC(=O)CC3SC(N4CCCCC4)=NC3=O)cc2)c(OC)c1 (stereo unspecified)	-1%	u	-30	u	-1%
OC(c1ccccc1)C(Nc1ccccn1)c1ccccc1 (stereo unspecified)	0%	-7%	0	u	-2%
Cc1ccc(OCC(=O)N/N=C/c2cn(C)c3ccccc23)cc1	0%	-12%	12	-33%	3%
CCOC(=O)c1ccc(NC(=O)c2sc3ccccc3c2Cl)cc1	x	-8%	x	-10%	x
Cc1ccc(S(=O)(=O)NCc2ccccn2)c(C)c1C	2%	-12%	-10	15%	5%
Cc1cc(C)nc(/N=C(\N)Nc2ccc(S(N)(=O)=O)cc2)n1	-1%	-30%	34	u	-13%
CCC(C)n1c(SCc2ccccc2)nc2ccsc2c1=O (stereo unspecified)	1%	u	3	21µM*	-4%
CCN(CC)CCNc1cccc2sc3ccccc3c(=O)c12	-14%	23µM*	0	18µM*	-3%
COc1ccc(NC(=O)CSc2ccc3c(c2)OCCO3)cc1S(N)(=O)=O	4%	u	19	u	-1%
Cc1ccc(S(=O)(=O)Nc2ccc(O)c3cccnc23)cc1	u	2.9µM*	74	6.5µM*	-14%
SMILES	HT1080 IDH1KD tx	DT40 TDP1 CPT	IL1B secr inh	DT40 TDP1 no CPT	HT1080NT lethal
O=C(N/N=C/c1ccc(OC(=O)c2ccccc2)cc1)c1ccc(CN2CCOCC2)cc1	-18%	u	8	12µM*	-20%
Cc1ccc(C(=O)NCCNC(=O)COc2ccc(Cl)cc2)cn1	0%	9%	40	-1%	-1%
COc1ccc(CCN2C(=O)N(c3ccc(F)cc3)C(=O)C2CC(=O)Nc2ccccc2)cc1OC (stereo unspecified)	x	u	x	-24%	x
CCn1c(SCC(=O)N2CCCC2)nnc1-c1ccco1	-18%	22%	-5	-18%	0%
Cc1cc(C)nc(-n2ncc3c2CC(c2cccc(Cl)c2)CC3=O)n1 (stereo unspecified)	u	u	-5	u	u
COc1ccc2[nH]c(=O)c(CN(C(C)=O)c3ccc(C)c(C)c3)cc2c1	0%	-25%	-6	u	1%
COc1ccc(Nc2ccc3cc(S(=O)(=O)N4CCCC4)ccc3n2)cc1OC	x	18µM*	x	21µM*	x
CC1CCC(NC(=O)C2CCN(c3c4c(nc5ncnn35)CCC4)CC2)CC1 (stereo unspecified)	-21%	u	40	16µM*	-14%
COc1ccccc1OCC(=O)N(Cc1nc(-c2ccc(Cl)cc2)no1)C(C)C	-2%	u	-26	16µM*	0%
CC(C)(C)c1ccc(S(=O)(=O)NCc2ccc(C(=O)NCc3ccccn3)cc2)cc1	2%	21µM*	-2	18µM*	-1%
COc1ccc(S(=O)(=O)NCc2ccccn2)cc1NC(=O)c1ccccc1C	u	4.1µM*	24	4.6µM*	u
O=C(NCc1cc([N+](=O)[O-])ccc1O)c1cc(-c2ccncc2)nc2ccccc12	-19%	-25%	40	u	-19%
COc1ccc(S(=O)(=O)N2CCCCC2)cc1NCC(=O)Nc1ccc(C)cc1	-10%	16µM*	-3	9.2µM*	-20%
Cc1ccc(C)c(-n2sc3ccc(F)cc3c2=O)c1	u	3.3µM*	-106*	3.7µM*	21µM*
CCc1ccc(NC(=O)CSC2=Nc3ccccc3C3=NC(CCC(=O)NCc4ccccc4)C(=O)N23)cc1 (stereo unspecified)	x	u	x	23µM*	x
COc1ccc(NC(=O)c2cc(CN3CCCC3)on2)cc1Cl	x	0%	x	-11%	x
O=C(c1ccc2c(c1)N(Cc1ccc(F)cc1)C(=O)c1ccccc1S2=O)N1CCC(Cc2ccccc2)CC1 (stereo unspecified)	x	16µM*	x	15µM*	x
CCCCN1C(=O)Nc2ccccc2S1(=O)=O	13%	-17%	0	-11%	11%
CC(C)CCn1c(SCC(=O)NC2CC2)nc2cc(Cl)ccc2c1=O	1%	u	11	-6%	1%
CN(C)c1c(F)cc(C(=O)NCc2ccccc2)cc1F	9%	2%	0	-8%	11%
COC(=O)c1c(S(N)(=O)=O)c2ccccc2n1C	-4%	8%	-17	-25%	-2%
